Data as given in ChEMBL document CHEMBL3988442, “University of Dundee, Small-Polar-MMV Screening Library” (2021).
Out of some 69,000 compounds screened, about 950 (1.4%) showed an effect of 50% or more. What follows is part of a selection rich in strong results, with near analogues and random picks from the rest.

system: Mycobacterium tuberculosis; test: Cornell M. t heat shock assay; type: functional, organism-based; parameters: dose or concentration left out as unconfirmed; further: in the data most compounds retested in dose-response had high values

First: Cn1cc(C[C@H]2[C@H](N3CCOCC3)CCN2C(=O)c2ccco2)cn1.O=C(O)C(F)(F)F
Second: Cn1cc(CN2CC[C@@H]3[C@@H](CO[C@H]3CNC(=O)c3ccco3)C2)cn1.O=C(O)C(F)(F)F.O=C(O)C(F)(F)F
The “Percent Effect” value of the first is higher: 6.591% for the first, -15.87% for the second.

Compared with `COc1ccc(CN(Cc2cccnc2)CC2CCCO2)c(OC)c1.O=C(O)CC(O)(CC(=O)O)C(=O)O` (stereo unspecified), `COCCCNC(=O)Nc1ncc(-c2cccc(OC)c2)n1CCOC` is lower in “Percent Effect” value: 5.923% for the first, -7.26% for the second.

Going from `CCCn1ncc(-c2ccnc(NC3CCSC3)n2)c1C` (stereo unspecified) to `CCCn1ncc(-c2ccnc(N[C@@H]3C[C@@H]4CC[C@H]3C4)n2)c1C`, the “Percent Effect” value rises from -0.2299% to 50.09%.

First: CCCn1ncc(-c2ccnc(NC3CC(C)(C)NC(C)(C)C3)n2)c1C
Second: CCc1cnc(N)nc1NC(C)c1cnn(C)c1 (stereo unspecified)
The “Percent Effect” value of the first is lower: -32.44% for the first, -5.78% for the second.

Compared with `CCN1C[C@H]2[C@@H](C1)N(S(=O)(=O)c1ccccc1)CC[C@H]2OC.O=C(O)C(F)(F)F`, `CO[C@H]1CCN(S(=O)(=O)c2cccnc2)[C@@H]2CN(CC3CC3)C[C@H]12.O=C(O)C(F)(F)F.O=C(O)C(F)(F)F` is lower in “Percent Effect” value: 4.433% for the first, 2.331% for the second.

Compared with `O=C(CSCC1CC1)N1CCCC(c2nccn2Cc2ccccn2)C1` (stereo unspecified), `O=C(CSCC1CC1)N1CCCC(c2nccn2Cc2ccncc2)C1` (stereo unspecified) is higher in “Percent Effect” value: -24.76% for the first, 27.98% for the second.

Going from `COCCn1ccnc1C1CCCN(C(=O)CSCC2CC2)C1` (stereo unspecified) to `Cl.O=C(CCc1cccc(C2CCNCC2)n1)N1CCCCC1`, the “Percent Effect” value falls from 75.33% to -1.304%.

Compared with `CC(C)c1nc2c(n1C)CCN(Cc1cccc(OCC(N)=O)c1)C2`, `COCCn1c(-c2cccc(OC)c2)cnc1NC(=O)NCC(C)C` is higher in “Percent Effect” value: -13.93% for the first, 22.14% for the second.

Compared with `CC/N=c1\nc(NCC)nc2n1C(O)(Nc1cccc(C)c1C)CS2` (stereo unspecified), `CC/N=c1\nc(NCC)nc2n1C(O)(Nc1cc(C)ccc1C)CS2` (stereo unspecified) is lower in “Percent Effect” value: 59.58% for the first, 7.529% for the second.

Compared with `CC/N=c1\nc(NCC)nc2n1C(O)(Nc1cccc(Cl)c1Cl)CS2` (stereo unspecified), `Cc1ncccc1-c1cc2cccnc2n1CCCNC(=O)C(C)(C)C.Cl` is higher in “Percent Effect” value: 0.756% for the first, 11.8% for the second.

Compared with `CNC(=O)c1cccc(C2CNCCN2C(=O)c2cccc(F)c2)c1.Cl` (stereo unspecified), `CNCc1cc(F)ccc1Oc1ccc(Cl)cc1` is higher in “Percent Effect” value: -24.93% for the first, -7.892% for the second.

First: O=C(NCc1ccco1)[C@H]1COC[C@H]2CN(Cc3ccccn3)C[C@H]21.O=C(O)C(F)(F)F.O=C(O)C(F)(F)F
Second: O=C(O)C(F)(F)F.O=C(O)C(F)(F)F.O=C1Nc2ccccc2C12CCN(Cc1ccccn1)CC2
The “Percent Effect” value of the first is higher: -5.073% for the first, -17.02% for the second.

Going from `Cc1nc(-c2ccnc(N3CCNCC3)n2)no1.Cl.Cl` to `Cc1nn(C)c(Cl)c1CNCc1cccnc1N1CCN(C)CC1.Cl`, the “Percent Effect” value falls from 10.1% to -22.17%.

Going from `CC(C)COc1ccccc1C(N)CC(C)C` (stereo unspecified) to `CCOc1ccccc1C(N)CC(C)C` (stereo unspecified), the “Percent Effect” value rises from -26.57% to 6.467%.

First: CC(C)C[C@H](N)COc1cccc(F)c1Oc1ccc(Cl)cc1
Second: Cc1ccc(Oc2c(F)cccc2OC[C@@H](N)CC(C)C)cc1
The “Percent Effect” value of the first is higher: 105.7% for the first, 104.6% for the second.

First: CC(C)C[C@H](N)COc1cccc(F)c1Oc1ccccc1
Second: CC(C)C[C@H](N)COc1cccc(F)c1Oc1cccc(Cl)c1
The “Percent Effect” value of the first is lower: 5.666% for the first, 103.9% for the second.

Compared with `COc1ccccc1C(N)CC(C)C` (stereo unspecified), `CC(CNS(N)(=O)=O)Oc1cccc(Cl)c1` (stereo unspecified) is lower in “Percent Effect” value: -0.8675% for the first, -31.66% for the second.

Compared with `O=C(NC1CC1)[C@@H]1C[C@@H]2CCN(Cc3ccoc3)C[C@@H]2O1.O=C(O)C(F)(F)F`, `Cn1cccc1C(=O)N1C[C@H]2CN(Cc3cccs3)C[C@H]2C1.O=C(O)C(F)(F)F` is lower in “Percent Effect” value: 49.9% for the first, -10.6% for the second.

Going from `Cc1nn(C)cc1-c1cncn1CCc1ccc2c(c1)OCCO2.Cl` to `Cc1ccccc1C1CCN(CCn2cc(-c3cccc(O)c3)nn2)C1` (stereo unspecified), the “Percent Effect” value rises from -2.438% to 72.96%.

First: Cl.Cl.c1cncc(OC[C@@H]2CCC[C@@]23CNCCO3)c1
Second: Cn1ccnc1CN1CCC2(CC1)CCN(c1ccccc1)C2=O.O=C(O)C(F)(F)F
The “Percent Effect” value of the first is lower: -0.8406% for the first, 8.178% for the second.

Going from `Cc1ccccc1C1CCN(CCNC(=O)CS(C)(=O)=O)C1` (stereo unspecified) to `Cc1ccccc1C1CCN(CCn2cc(-c3nccn3C)nn2)C1` (stereo unspecified), the “Percent Effect” value rises from -16.65% to 32.84%.

First: CCSCCn1cc(-c2nccs2)nn1
Second: Cc1ccccc1C1CCN(CCn2cc(-c3nccs3)nn2)C1 (stereo unspecified)
The “Percent Effect” value of the first is lower: 12.13% for the first, 59.14% for the second.

First: Oc1cccc(-c2cc(C3CCN(Cc4cncnc4)C3)ccn2)c1 (stereo unspecified)
Second: CCOc1ccc(CN2CC[C@H]3CC[C@@H](C2)N3)cc1CO
The “Percent Effect” value of the first is higher: 20.76% for the first, -10.09% for the second.

First: CCC(=O)N1CCC2(CC1)CN(CCO)Cc1ccccc12.O=C(O)C(F)(F)F
Second: CN1Cc2ccccc2CC2(CCN(CCO)CC2)C1=O.O=C(O)C(F)(F)F
The “Percent Effect” value of the first is lower: -19.17% for the first, 19.63% for the second.

First: NCCc1c(-c2ccccc2)[nH][nH]c1=O.O=C(O)C(=O)O
Second: O=C(O)C(F)(F)F.O=C1Nc2ccccc2C12CCN(c1nccs1)CC2
The “Percent Effect” value of the first is lower: -25.01% for the first, -0.7259% for the second.

Going from `O=C(CCc1cncc(F)c1)NS(=O)(=O)c1ccc(F)cc1F` to `COc1cccc(CNCCNS(=O)(=O)Cc2ccccc2)c1`, the “Percent Effect” value falls from 21.56% to -28.9%.

First: COCCn1c(-c2cccc(OC)c2)cnc1NC(=O)NCCC(C)C
Second: COc1cccc(CNCc2nc3ccccc3c(=O)[nH]2)c1
The “Percent Effect” value of the first is lower: 67.45% for the first, 81.36% for the second.

Compared with `CCC1=N[C@@]2(CC[C@@H]3CN(Cc4ccc(Cl)cc4)C[C@@H]32)C(=O)N1.O=C(O)C(F)(F)F`, `Cc1nc(CN2C[C@@H]3CN(C(=O)c4cccn4C)C[C@@H]3C2)cs1.O=C(O)C(F)(F)F` is lower in “Percent Effect” value: 4.216% for the first, -44.62% for the second.

First: CCc1cnc(N)nc1N[C@@H](C)c1ncccc1C
Second: CCc1cnc(N)nc1NC(C)c1ccc(C)c(C)c1 (stereo unspecified)
The “Percent Effect” value of the first is lower: -10.37% for the first, 51.29% for the second.

Going from `Cl.Nc1cnn(CC(=O)N2CCCCC2)c1` to `O=C(O)C(F)(F)F.O=c1cc(CNS(=O)(=O)C2CC2)nc2n1CCCN(CC1CC1)C2`, the “Percent Effect” value rises from -8.542% to 21.63%.

`C=C(C)COc1cccc(CNCc2nc3ccccc3c(=O)[nH]2)c1` was tested, and the “Percent Effect” value was 22.25%.
